Data published in PubChem BioAssay (Tox21).
Inconclusive results are not listed. Active and inactive are the calls of the source. Unless noted, the call rests on the fitted dose curve; in most records, active means well fitted curve in the direction sought with a large enough effect in the repeat runs; inconclusive means weak or mixed curves; inactive means no such curve, though single readings can be large; an effect the other way counts as inactive or inconclusive.

Legend:
[1] = qHTS assay to identify small molecule agonists of the peroxisome proliferator-activated receptor delta (PPARd) signaling pathway - cell viability counter screen (AID 743211); further: nearly all actives have a fitted effect of over 55% in size; further: potency means the concentration at half of the fitted maximal effect
Summary of the method: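 qHTS cell viability: PPARd-bla HEK293H; 17 h cpd, 37C; CellTiter-Glo, luminescence at 30 min RT.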

[2] = qHTS assay to identify small molecule antagonists of the peroxisome proliferator-activated receptor delta (PPARd) signaling pathway - cell viability counter screen (AID 743213); further: nearly all actives have a fitted effect of over 50% in size; further: potency means the concentration at half of the fitted maximal effect
Summary of the method: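 In this counter screen, HEK293H cells carrying a UAS-beta-lactamase reporter are co-treated with test compounds and 300 nM L165041 (final) for 17 h at 37 C; cell viability is quantified by CellTiter-Glo luminescence.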

[3] = qHTS assay to identify small molecule agonists of the farnesoid-X-receptor (FXR) signaling pathway - cell viability counter screen (AID 743218); further: nearly all actives have a fitted effect of over 45% in size; further: potency means the concentration at half of the fitted maximal effect
Summary of the method: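 Viability of FXR-bla HEK 293T cells is measured by ATP-based CellTiter-Glo luminescence following 16 h compound treatment at 37 C and a prior 2 h room-temperature beta-lactamase substrate step.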

[4] = qHTS assay to identify small molecule antagonists of the farnesoid-X-receptor (FXR) signaling pathway - cell viability counter screen (AID 743221; active means well fitted cell-killing curve with a large enough effect in the repeat runs, not every such curve was filed as active; further: nearly all actives have a fitted effect of over 50% in size; further: potency means the concentration at half of the fitted maximal effect)
Summary of the method: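 After a 5 h settling period, FXR-bla HEK 293T cells receive compound and chenodeoxycholic acid (50 uM final) and incubate 16 h at 37 C; CellTiter-Glo luminescence, read after 30 min at room temperature, reports cell viability.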

[5] = biological target: Vitamin D3 receptor (Homo sapiens) (UniProt P11473); test: qHTS assay to identify small molecule antagonists of the vitamin D receptor (VDR) signaling pathway (AID 743223; active means well fitted inhibition curve with a large enough effect in the signal ratio in the repeat runs, not every such curve was filed as active; the % refers to the signal ratio; further: potency means the concentration at half of the fitted maximal effect)
Summary of the method: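 Reporter line VDR-bla; stimulus 1alpha,25-(OH)2 vitamin D3, 3 nM final; compound co-addition, 16 h 37C/5% CO2; LiveBLAzer B/G substrate 2 h RT; fluorescence intensity.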

[6] = qHTS assay to identify small molecule agonists of the vitamin D receptor (VDR) signaling pathway - cell viability counter screen (AID 743224); further: nearly all actives have a fitted effect of over 50% in size; further: potency means the concentration at half of the fitted maximal effect
Summary of the method: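 Compounds were pin-transferred onto VDR-bla cells plated 4 h earlier; following 16 h incubation at 37C, cell viability was quantified by CellTiter-Glo luminescence after 30 min at room temperature.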

[7] = qHTS assay to identify small molecule antagonists of the vitamin D receptor (VDR) signaling pathway - cell viability counter screen (AID 743225); further: nearly all actives have a fitted effect of over 50% in size; further: potency means the concentration at half of the fitted maximal effect
Summary of the method: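 Parallel cytotoxicity test: VDR-UAS-bla HEK 293T, 3 nM (final) 1-alpha,25-dihydroxyvitamin D3 with test compound, 16 h, 37C. Endpoint is CellTiter-Glo luminescence in the same wells.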

[8] = qHTS assay to identify small molecule agonists of the NFkB signaling pathway - cell viability counter screen (AID 1159515; calls by dose curve; further: nearly all actives have a fitted effect of over 55% in size; further: potency means the concentration at half of the fitted maximal effect)
Summary of the method: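 Parallel cytotoxicity counter screen in ME-180 cells carrying an NFkB-response-element beta-lactamase reporter, 2,000 cells/well. Compound exposure lasted 5 hr at 37 C, 5% CO2. Cell viability was quantified by CellTiter-Glo luminescence.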

[9] = biological target: Nuclear receptor ROR-gamma (Homo sapiens) (UniProt P51449); test: qHTS assay to identify small molecule antagonists of the retinoid-related orphan receptor gamma (ROR-gamma) signaling pathway (AID 1159521; further: nearly all actives have a fitted effect of over 50% in size; further: potency means the concentration at half of the fitted maximal effect)
Summary of the method: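 Decreased RORE-driven luciferase luminescence indicates antagonism. Tet-on RORγ CHO cells received compound, then 1 uM final doxycycline 2 h later; signal read after 16 h incubation.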

[10] = biological target: Peroxisome proliferator-activated receptor delta (Homo sapiens) (UniProt Q03181); test: qHTS assay to identify small molecule agonists of the peroxisome proliferator-activated receptor delta (PPARd) signaling pathway (AID 743212; calls by dose curve; further: potency means the concentration at half of the fitted maximal effect)
Summary of the method: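 Tox21 library screened in GeneBLAzer PPARd UAS-bla HEK293H cells. After compound treatment at 37 C, a FRET-based beta-lactamase substrate was applied for 2 h and fluorescence recorded.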

[11] = biological target: Peroxisome proliferator-activated receptor delta (Homo sapiens) (UniProt Q03181); test: qHTS assay to identify small molecule antagonists of the peroxisome proliferator-activated receptor delta (PPARd) signaling pathway (AID 743215; active means well fitted inhibition curve with a large enough effect in the signal ratio in the repeat runs, not every such curve was filed as active; the % refers to the signal ratio;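 further: cells stimulated with agonist L165041 at 300 nM final during compound exposure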; further: potency means the concentration at half of the fitted maximal effect)
Summary of the method: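 Plated HEK293H PPARd-bla cells rested 5 h at 37 C and 5% CO2. Compound, then agonist L165041 at 300 nM final, was added; 17 h at 37 C followed. Substrate loading, 2 h room temperature, fluorescence measured.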

[12] = biological target: Bile acid receptor (Homo sapiens) (UniProt Q96RI1); test: qHTS assay to identify small molecule antagonists of the farnesoid-X-receptor (FXR) signaling pathway (AID 743217; active means well fitted inhibition curve with a large enough effect in the signal ratio in the repeat runs, not every such curve was filed as active; the % refers to the signal ratio; further: on the % scale 0 is the no-effect control and ±100 the full control effect)
Summary of the method: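 Screen of the Tox21 10K library in quantitative HTS format using FXR-UAS-bla HEK 293T reporter cells. Agonist chenodeoxycholic acid, 50 uM final, added with compounds; 16 h incubation at 37 °C; beta-lactamase FRET fluorescence measured.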

[13] = biological target: Bile acid receptor (Homo sapiens) (UniProt Q96RI1); test: qHTS assay to identify small molecule agonists of the farnesoid-X-receptor (FXR) signaling pathway (AID 743220; active means well fitted activation curve with a large enough effect in the signal ratio in the repeat runs, not every such curve was filed as active; the % refers to the signal ratio; further: on the % scale 0 is the no-effect control and ±100 the full control effect)
Summary of the method: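 FXR-UAS-bla HEK 293T cells carrying a UAS-driven beta-lactamase reporter were plated for 5 h at 37C/5% CO2, then exposed to DMSO-dissolved Tox21 10K compounds for 16 h at 37C. A LiveBLAzer B/G FRET substrate was loaded for 2 h at room temperature before fluorescence reading.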

[14] = qHTS assay to identify small molecule agonists of the AP-1 signaling pathway - cell viability counter screen (AID 1159525; calls by dose curve; further: nearly all actives have a fitted effect of over 55% in size; further: potency means the concentration at half of the fitted maximal effect)
Summary of the method: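 Same-well cytotoxicity counter screen of the Tox21 10K library in ME-180 cells. The readout is ATP-dependent luminescence after 5 h compound treatment. Data are normalised to DMSO and tetra n-octyl ammonium bromide controls.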

[15] = qHTS assay to identify small molecule agonists of the AP-1 signaling pathway (AID 1159526; calls by dose curve; further: on the % scale 0 is the no-effect control and ±100 the full control effect)
[16] = biological target: Retinoic acid receptor RXR-alpha (Homo sapiens) (UniProt P19793); test: qHTS assay to identify small molecule agonists of the RXR signaling pathway (AID 1159527; calls by dose curve; further: on the % scale 0 is the no-effect control and ±100 the full control effect; nearly all actives have a fitted effect of over 35% in size)
Summary of the method: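 16 hr incubation of compound-treated RXR-alpha-UAS-bla HEK 293T cells (2% charcoal-stripped FBS, 37 C) preceded a 2 hr room-temperature LiveBLAzer FRET substrate step and blue/green fluorescence measurement.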

[17] = qHTS assay to identify small molecule antagonists of the retinoid-related orphan receptor gamma (ROR-gamma) signaling pathway - cell viability counter screen (AID 1159520); further: nearly all actives have a fitted effect of over 50% in size; further: potency means the concentration at half of the fitted maximal effect
Summary of the method: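 Tet-on ROR gamma CHO cells were given compounds for 2 hr, then doxycycline hyclate at 1 uM final, and incubated 16 hr at 37 C. Viability was measured as ATP content by CellTiter-Glo luminescence.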

[18] = biological target: Vitamin D3 receptor (Homo sapiens) (UniProt P11473); test: qHTS assay to identify small molecule agonists of the vitamin D receptor (VDR) signaling pathway (AID 743222; calls by dose curve; further: on the % scale 0 is the no-effect control and ±100 the full control effect)
Summary of the method: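 Fluorescence from cleaved LiveBLAzer B/G FRET substrate served as readout. VDR-bla cells had been treated 16 h at 37C with test compounds in DMSO, following a 4 h settling period, and substrate was loaded for 2 h at RT.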

Sequence of Peroxisome proliferator-activated receptor delta (Homo sapiens) (Q03181 whole entry, looked up): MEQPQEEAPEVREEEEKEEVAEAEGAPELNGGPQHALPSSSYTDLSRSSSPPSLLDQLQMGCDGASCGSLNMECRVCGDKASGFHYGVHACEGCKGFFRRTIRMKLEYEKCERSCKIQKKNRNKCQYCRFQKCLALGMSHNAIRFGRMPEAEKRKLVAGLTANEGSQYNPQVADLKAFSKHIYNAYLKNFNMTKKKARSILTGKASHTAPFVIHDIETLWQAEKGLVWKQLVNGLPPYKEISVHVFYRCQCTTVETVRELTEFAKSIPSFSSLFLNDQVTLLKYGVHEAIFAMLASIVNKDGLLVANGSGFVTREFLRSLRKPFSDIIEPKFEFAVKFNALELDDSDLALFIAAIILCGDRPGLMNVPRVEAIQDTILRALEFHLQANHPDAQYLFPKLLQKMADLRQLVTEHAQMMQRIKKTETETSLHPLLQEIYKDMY
Sequence of Bile acid receptor (Homo sapiens) (Q96RI1 whole entry, looked up): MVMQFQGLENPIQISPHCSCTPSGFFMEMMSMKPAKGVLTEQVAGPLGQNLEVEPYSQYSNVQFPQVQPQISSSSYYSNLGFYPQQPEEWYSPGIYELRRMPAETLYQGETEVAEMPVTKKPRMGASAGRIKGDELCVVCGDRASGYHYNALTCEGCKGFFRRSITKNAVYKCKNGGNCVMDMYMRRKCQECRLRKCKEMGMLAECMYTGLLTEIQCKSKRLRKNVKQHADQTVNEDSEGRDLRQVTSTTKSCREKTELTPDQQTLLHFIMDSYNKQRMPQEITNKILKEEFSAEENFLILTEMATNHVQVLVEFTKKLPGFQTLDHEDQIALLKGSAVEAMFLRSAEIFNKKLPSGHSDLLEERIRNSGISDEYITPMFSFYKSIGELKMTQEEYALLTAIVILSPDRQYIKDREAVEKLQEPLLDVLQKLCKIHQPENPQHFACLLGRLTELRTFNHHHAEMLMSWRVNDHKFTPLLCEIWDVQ
Sequence of Vitamin D3 receptor (Homo sapiens) (P11473 whole entry, looked up): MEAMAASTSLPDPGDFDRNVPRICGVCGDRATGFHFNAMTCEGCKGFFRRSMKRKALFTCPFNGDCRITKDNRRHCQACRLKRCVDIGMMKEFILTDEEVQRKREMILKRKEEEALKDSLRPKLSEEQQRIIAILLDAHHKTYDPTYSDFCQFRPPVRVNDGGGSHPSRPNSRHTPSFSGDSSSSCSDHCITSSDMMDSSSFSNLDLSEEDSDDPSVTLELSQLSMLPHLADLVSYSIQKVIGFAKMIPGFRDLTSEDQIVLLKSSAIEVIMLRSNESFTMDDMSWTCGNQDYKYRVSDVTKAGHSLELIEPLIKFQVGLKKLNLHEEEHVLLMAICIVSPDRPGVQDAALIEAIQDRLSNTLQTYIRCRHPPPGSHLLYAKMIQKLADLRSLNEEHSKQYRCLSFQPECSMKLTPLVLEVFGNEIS
Sequence of Retinoic acid receptor RXR-alpha (Homo sapiens) (P19793 whole entry, looked up): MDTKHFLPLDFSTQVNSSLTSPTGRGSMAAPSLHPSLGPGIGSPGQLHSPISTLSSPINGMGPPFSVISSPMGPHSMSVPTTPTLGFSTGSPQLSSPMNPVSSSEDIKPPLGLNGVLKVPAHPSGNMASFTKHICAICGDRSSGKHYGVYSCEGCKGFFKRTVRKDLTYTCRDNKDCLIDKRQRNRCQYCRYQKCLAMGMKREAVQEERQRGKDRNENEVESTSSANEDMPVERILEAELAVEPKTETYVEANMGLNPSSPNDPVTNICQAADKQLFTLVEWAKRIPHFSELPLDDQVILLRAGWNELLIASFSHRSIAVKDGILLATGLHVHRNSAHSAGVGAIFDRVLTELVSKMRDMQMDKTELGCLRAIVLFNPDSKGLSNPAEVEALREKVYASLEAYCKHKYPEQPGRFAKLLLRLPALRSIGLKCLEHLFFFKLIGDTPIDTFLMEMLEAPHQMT

CCCCCCCCCCCC(=O)NCCCN(C)C
active: Potency [1] 21.9 µM | Potency [2] 38.9 µM | Potency [3] 34.7 µM | Potency [4] 49 µM | Potency [5] 27.5 µM | Potency [6] 21.9 µM | Potency [7] 38.9 µM | Potency [8] 54.9 µM | Potency [9] 30.6 µM

O=C(O)c1c(Cl)cccc1Cl
inactive: Potency [1] | Potency [10] | Potency [2] | Potency [11] | Potency [12] | Potency [3] | Potency [13] | Potency [4] | Potency [6] | Potency [7] | Potency [8] | Potency [9] | Potency [14] | Potency [15] | Potency [16]

C[n+]1cc2c3c(ccc2c2ccc4cc5c(cc4c21)OCO5)OCO3
inactive: Potency [13]
active: Potency [1] 1.46 µM | Potency [2] 1.84 µM | Potency [3] 1.46 µM | Potency [4] 1.46 µM | Potency [6] 0.58 µM | Potency [7] 1.31 µM | Potency [8] 1.17 µM | Potency [17] 1.64 µM | Potency [14] 2.08 µM

O=C(OC[C@H]1O[C@@H](OC(=O)c2cc(O)c(O)c(OC(=O)c3cc(O)c(O)c(O)c3)c2)[C@H](OC(=O)c2cc(O)c(O)c(OC(=O)c3cc(O)c(O)c(O)c3)c2)[C@@H](OC(=O)c2cc(O)c(O)c(OC(=O)c3cc(O)c(O)c(O)c3)c2)[C@@H]1OC(=O)c1cc(O)c(O)c(OC(=O)c2cc(O)c(O)c(O)c2)c1)c1cc(O)c(O)c(OC(=O)c2cc(O)c(O)c(O)c2)c1
active: Potency [2] 13.2 µM
inactive: Potency [3] | Potency [4] | Potency [18] | Potency [8] | activity, negative = cytotoxicity [17] -4.77% [at 19 µM] | viability change, negative = cytotoxic [14] 1.96% [at 15.8 µM]

C[C@@H](NCCCc1cccc(C(F)(F)F)c1)c1cccc2ccccc12
inactive: Potency [13]
active: Potency [1] 11.9 µM | Potency [2] 26.6 µM | Potency [11] 29.8 µM | Potency [3] 29.8 µM | Potency [6] 29.8 µM | Potency [7] 23.9 µM | Potency [8] 23.9 µM | Potency [17] 29.8 µM | Potency [14] 23.9 µM

NNc1nc(-c2ccccc2)cs1
inactive: Potency [11] | Potency [5] | Potency [8] | Potency [9] | Potency [14] | Potency [16]

CCCCC(CC)COC(=O)c1ccccc1C(=O)O (centres undefined)
inactive: Potency [4] | Potency [8] | Potency [17] | Potency [14]
active: Potency [10] 49.9 µM

COc1ccc(CN2CCN(C(c3ccc(F)cc3)c3ccc(F)cc3)CC2)c(OC)c1OC
active: Potency [1] 29.8 µM | Potency [2] 23.7 µM | Potency [3] 21.1 µM | Potency [4] 29.8 µM | Potency [6] 29.8 µM | Potency [7] 16.9 µM | Potency [8] 15.1 µM | Potency [9] 23.7 µM
inactive: Potency [18]

O=CC=C(c1ccccc1)c1ccccc1
active: Potency [9] 61.6 µM
inactive: Potency [10] | Potency [12] | Potency [8] | Potency [14]

CCOC(=O)c1nc(C(Cl)(Cl)Cl)n(-c2ccc(Cl)cc2Cl)n1
active: Potency [1] 54.9 µM | Potency [2] 49 µM | Potency [7] 49 µM | Potency [9] 21.7 µM
inactive: Potency [13] | Potency [18] | Potency [8] | Potency [14]

C=CC(=O)OCC(CO)(COCC(COC(=O)C=C)(COC(=O)C=C)COC(=O)C=C)COC(=O)C=C
inactive: Potency [18]
active: Potency [1] 3.05 µM | Potency [2] 5.43 µM | Potency [3] 4.31 µM | Potency [4] 9.65 µM | Potency [5] 2.72 µM | Potency [6] 3.84 µM | Potency [7] 5.43 µM | Potency [8] 48.4 µM | Potency [9] 2.7 µM | Potency [14] 24.2 µM

CCCC(=O)OC[C@@H](OC(=O)CCC)[C@@H](OC(=O)CCC)[C@H](Cn1c2nc(=O)[nH]c(=O)c-2nc2cc(C)c(C)cc21)OC(=O)CCC
inactive: Potency [1] | Potency [4] | Potency [6] | Potency [7] | Potency [8] | Potency [17] | Potency [14]

Cn1cc(C(=O)[C@@H]2CCc3nc[nH]c3C2)c2ccccc21
inactive: Potency [1] | Potency [10] | Potency [12] | Potency [3] | Potency [13] | Potency [4] | Potency [18] | Potency [5] | Potency [6] | Potency [7] | Potency [8] | Potency [17] | Potency [14]

Cc1cc(C2CCCCC2)n(O)c(=O)c1
inactive: Potency [14]
active: Potency [1] 5.31 µM | Potency [2] 9.44 µM | Potency [6] 18.8 µM | Potency [8] 5.35 µM | Potency [9] 23.7 µM

CCCCN(CCCC)c1ccc(C(=O)c2ccccc2C(=O)O)c(O)c1
active: Potency [1] 44.1 µM | Potency [2] 44.1 µM | Potency [4] 44.1 µM
inactive: Potency [13] | Potency [8] | Potency [9] | Potency [14] | Potency [15]
